Shown are actives, neighbours in structure and some others; about 5.4% of the full set was active somewhere.
Exocytosis inh: blocks lytic granule exocytosis. AID 651702. hit rate 0.66% among 360,000. TALL-104 LAMP-1 surface exposure, flow cytometry; cells stimulated with thapsigargin and PMA. inhibition, % at 10 µM;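 active = inhibition above about 55%, limit read from the data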
GASC-1 inh: human JMJD2C demethylase inhibition | AID 2099 | Q9H3R0 | GST-JMJD2C(1-420) H3K9me3 demethylation, DELFIA europium | inhibition, % at 2.35 µM | hit rate 0.069% among 330,000;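 active = more than half of a compound's replicate wells show inhibition beyond 50%, single wells judged on their own value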;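 note: signal counts dimethyl H3K9 product captured on neutravidin plate; 0% = median of DMSO wells and 100% = 0.3 times that DMSO median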
Target sequence (Q9H3R0 1-420 limits assumed): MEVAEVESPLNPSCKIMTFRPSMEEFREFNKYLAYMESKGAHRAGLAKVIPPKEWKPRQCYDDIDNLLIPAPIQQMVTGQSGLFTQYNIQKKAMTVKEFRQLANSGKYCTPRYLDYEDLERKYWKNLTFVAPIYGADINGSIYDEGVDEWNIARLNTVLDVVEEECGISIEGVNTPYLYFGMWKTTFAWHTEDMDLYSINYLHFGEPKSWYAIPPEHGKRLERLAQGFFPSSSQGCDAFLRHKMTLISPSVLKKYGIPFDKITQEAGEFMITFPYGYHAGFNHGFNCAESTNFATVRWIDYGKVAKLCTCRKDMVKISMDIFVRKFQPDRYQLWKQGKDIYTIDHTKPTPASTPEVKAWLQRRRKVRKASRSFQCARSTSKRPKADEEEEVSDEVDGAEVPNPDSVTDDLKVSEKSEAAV
ALR H2O2 inh: human ALR oxidase inhibition via reduced H2O2; purified ALR, DTT oxidation, H2O2 HRP-luminol luminescence; AID 485317; hit rate 3.8% among 290,000; inhibition, % (test concentration not listed);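 active = mean replicate inhibition above about 79%, with every replicate also reaching it, limit read from the data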
Target sequence (P55789 whole entry, looked up): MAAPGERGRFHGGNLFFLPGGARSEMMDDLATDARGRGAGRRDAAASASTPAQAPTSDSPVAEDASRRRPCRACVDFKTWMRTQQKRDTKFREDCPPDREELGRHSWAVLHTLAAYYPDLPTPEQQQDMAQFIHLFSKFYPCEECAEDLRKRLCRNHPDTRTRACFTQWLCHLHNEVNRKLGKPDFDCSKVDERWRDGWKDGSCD
PfM18AAP inh: blocks P. falciparum M18 aspartyl aminopeptidase; recombinant PfM18AAP, H-Glu-NHMec fluorogenic cleavage; inhibition, % at 7.35 µM; hit rate 1.2% among 290,000;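 active = inhibition above the campaign mean inhibition over all tested compounds plus 3 SD, cut at about 28% in these data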;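 note: 0% = plate median of test compound wells and 100% = 2 mM ZnCl2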
SMARCA2 act: increases SMARCA2 function in MMTV reporter cells; hit rate 1% among 370,000; MG213 cells, MMTV-luciferase reporter, dexamethasone, overnight; activation, % at 9.1 µM; in the data active = activation above about 7.8%;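 note: 0% = vehicle wells and 100% = reference activator wells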
MIN6 prolif: MIN6 beta-cell proliferation induction; MIN6 cells proliferation, ATPlite luminescence, 48 h; cells starved in 0.2% serum; 100% = growth in 10% serum; proliferation, % at 10 µM; hit rate 0.29% among 330,000; AID 2380;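 active = compounds whose signal lies at least 3.5 SD above the mean of all wells on their plate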;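 note: 0% = DMSO-treated cells in low-serum medium and 100% = 10% serum control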
Granule exo CP1: lytic granule exocytosis inhibition; hit rate 11% among 1,500; AID 651954; shares compounds with Exocytosis inh; inhibition, % at 10 µM; TALL-104 cells, LAMP-1 externalization, flow cytometry; stimulated with PMA plus thapsigargin; in the data active = inhibition above about 60%;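 note: 0% = stimulated vehicle wells and 100% = unstimulated wells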
* = called active by the depositor; / = not tested or not shown.

SMILES	Exocytosis inh	GASC-1 inh	ALR H2O2 inh	PfM18AAP inh	SMARCA2 act	MIN6 prolif	Granule exo CP1
COc1ccc(-c2oc3c(CC=C(C)C)c(O[C@@H]4O[C@H](CO)[C@@H](O)[C@H](O)[C@H]4O)cc(O)c3c(=O)c2O[C@@H]2O[C@@H](C)[C@H](O)[C@@H](O)[C@H]2O)cc1	/	-5	17	7	/	-1	/
O=C(CSC1=NS(=O)(=O)c2cc(F)ccc2N1)Nc1ccccc1	0	31	/	/	-2	-2	/
CC(C)(C)NC(=O)C(c1ccccc1F)n1c(=O)c(-c2cc3ccccc3[nH]2)nc2ccccc21 (stereo unspecified)	-1	/	/	/	-1	/	/
CC(NC(=O)CC12CC3CC(CC(C3)C1)C2)C(=O)O (stereo unspecified)	63*	1	-15	-1	-4	-2	-4
O=C(c1cccs1)n1ccc2ccc(-c3ccc4ccn(Cc5ccccc5)c4c3)cc21	/	/	/	/	-3	/	/
Cc1cc(Br)cc(Cl)c1OCC(=O)N1CCN(C(=O)c2ccco2)CC1	89*	10	6	/	-3	1	-14
N#CCOC(=O)[C@H](Cc1c[nH]c2ccccc12)NS(=O)(=O)c1ccc(Cl)cc1	57*	-5	/	5	-3	0	52
Cn1cncc1C#Cc1c(-c2ccc(S(C)(=O)=O)cc2)sc2ccccc12	103*	/	/	/	-2	-2	97*
CCOC(=O)CC[C@@H]1CC[C@]2(CCCN(Cc3nccn3C)C2)O1	/	/	/	/	-4	/	/
CC(Sc1nc2cc([N+](=O)[O-])ccc2n1-c1ccc(F)cc1)C(=O)NCc1ccc2c(c1)OCO2 (stereo unspecified)	88*	-24	16	12	1	0	-5
Cc1cc(C)nc(NC(=NCCc2c[nH]c3ccccc23)NC(=O)C(C)(C)C)n1	83*	-1	-2	2	-3	-3	-3
O=C1ON=C(c2ccccc2)/C1=C/c1ccc(-c2ccccc2[N+](=O)[O-])o1	70*	-1	-4	0	-2	/	99*
C(=N\N1CCN(Cc2ccccc2)CC1)/c1ccc(-c2ccccc2)cc1	8	9	-2	-3	0	-4	/
CC(=O)Oc1cc(C)c(Cl)c2c(OC(C)=O)cc(C(C)=O)c(O)c12	/	/	/	/	-5	/	/
O=C(NCCc1c[nH]c2ccccc12)OCc1cn(Cc2c(F)cccc2F)nn1	/	/	/	/	1	/	/
COc1ccc(N2CCN(C(=O)c3ccc(C(C)(C)C)cc3)CC2)cc1	3	-5	-7	-15	0	-1	/
Cc1ccc(-n2c(SCC(=O)Nc3ccc(OCc4ccccc4)cc3)nnc2-c2ccccc2)cc1	/	/	/	/	-1	/	/
COC(=O)[C@H](Cc1c[nH]c2ccccc12)NC(=O)Cc1c[nH]c2ccccc12	66*	-3	3	5	0	-2	-12
CN(C)CCCN(C(=O)CCc1ccccc1)c1nc2ccc(Cl)cc2s1	72*	11	-11	2	0	-5	51
CCNc1nc(OC)nc(Oc2ccc(=O)n(-c3ccccc3)n2)n1	0	2	2	-7	0	2	/
O=Cc1coc([B-](F)(F)F)c1	/	/	/	/	-4	/	/
OC(CNCCC(c1ccccc1)c1ccccc1)COc1ccccc1 (stereo unspecified)	74*	-17	0	4	-2	-6	-4
COc1ccc(NC(=O)CN(c2ccc(OC)c(Cl)c2)S(=O)(=O)c2ccccc2)cc1	56*	-1	-3	5	-1	-1	-3
Cc1ccc(C)c(N2CCN(CCCNC(=O)Cn3c(=O)c4cccn4c4cccnc43)CC2)c1	75*	17	1	1	-1	-4	-12
CCNc1nc(CC)nc2c1oc1ccccc12	-2	-8	-3	-5	3	-2	/
SMILES	Exocytosis inh	GASC-1 inh	ALR H2O2 inh	PfM18AAP inh	SMARCA2 act	MIN6 prolif	Granule exo CP1
CN1C(=O)c2cc(NS(C)(=O)=O)ccc2OC[C@H]2O[C@@H](CC(=O)NCc3ccc(-c4ccccc4)cc3)CC[C@@H]21	/	/	/	/	-4	/	/
COC(=O)[C@]12C[C@H](CC(=O)NCC34CC5CC(CC(C5)C3)C4)C(=O)N(Cc3ccccc3)C1=C[C@H](C(C)(C)C)O[C@@H]2C	/	/	/	/	1	/	/
CC(=O)N1CCN(C(=O)C2CCCN(C(=O)c3ccc4c(c3)NC(=O)CS4)C2)CC1 (stereo unspecified)	/	/	/	/	-4	/	/
CC1=NN(C(N)=S)C(=O)C1N=Nc1ccccc1C (stereo unspecified)	-4	-15	0	1	2	-4	/
Cn1c(=O)c(=O)n(C)c2cc(S(=O)(=O)N3CCN(Cc4ccc5c(c4)OCO5)CC3)ccc21	/	/	/	/	-5	/	/
COc1ccc(N(CC(=O)NCCC2=CCCCC2)S(=O)(=O)c2ccccc2)cc1	62*	3	-4	-1	-6	-4	-5
COc1ccc(NC(=O)c2ccc(NC(=O)c3cccs3)cc2)cc1	0	-10	23	-12	-1	-4	/
Cc1cc(NC(=O)CCCS(=O)(=O)c2nc(-c3cccs3)cc(C(F)(F)F)n2)no1	61*	-5	65	-30	-9	-7	18
OC(CNCc1ccco1)Cn1c2ccc(Br)cc2c2cc(Br)ccc21 (stereo unspecified)	78*	-1	-5	-3	2	-5	-9
COC(=O)C1=C(C)N(CCCC(=O)O)C(=O)NC1c1ccc2c(c1)OCO2 (stereo unspecified)	79*	-1	-2	/	-1	-1	-3
CCCCC[C@@H](C)N1C[C@@H](COCc2ccccc2)Oc2cc(N3CC[C@H](N(C)C)C3)ccc2S1(=O)=O	56*	/	/	/	-3	/	69*
CCOc1ccccc1NC(=O)c1cc(S(=O)(=O)NCc2ccco2)ccc1F	104*	0	-4	12	-1	-1	-13
CCOC(=O)c1ccc(NC(=O)c2ccc(CN3CCc4ccccc4C3)cc2)cc1	70*	-10	/	7	-4	-3	-12
CCCCc1c(-c2ccc(OC)cc2)ncn1CCc1ccccc1OC	82*	/	/	/	-8	/	27
COc1ccc(N(CC(=O)NCCOc2ccccc2)S(=O)(=O)c2ccc(C)cc2)cc1	78*	-40	-4	11	-2	-1	-12
COc1ccc(Cn2ccc3ccc(-c4ccc5ccn(Cc6ccc(OC)cc6)c5c4)cc32)cc1	/	/	/	/	-2	/	/
CCN(CC)CCNc1nc(-c2ccc(OC)cc2)c(-c2ccc(OC)cc2)s1	66*	4	99*	6	7	-6	-2
COc1ccc(C2C(C(=O)N3CCN(c4ccccc4Cl)CC3)CC(=O)N2c2ccc(OC)cc2)cc1 (stereo unspecified)	/	/	/	/	-1	/	/
CCc1ccc(CN(Cc2cccnc2)C(=O)/C=C/c2ccc(OC)cc2)cc1	61*	-4	2	6	-2	-4	-14
COCc1cc(Sc2ccc(Cl)cc2)nc(-c2ccccc2)n1	1	-3	-8	3	1	-3	/
C=CCN1C(=O)[C@@H](CC(=O)N2CCCC2)[C@]2(C(=O)OC)CCCCC=C12	/	/	/	/	0	/	/
